# Laboratory results as given in PubChem BioAssay AID1490 (National Center for Advancing Translational Sciences (NCATS), 2009).
# Values joined by “and” are separate entries in the source; they are usually repeats but may differ in a detail not shown here. Identical values can stand only once. In all, about 310,000 compounds went through this assay and about 11,000 (3.5%) were called active. Not shown: some 4% with an inconclusive outcome. The list comes from a sample in which actives are over-represented; it also holds similar structures and randomly drawn compounds. Unmarked numbers belong to inactive results. Calls follow the shape of the dose curve; as a rule, active = well fitted inhibition curve with a large enough effect; inconclusive = small, poorly fitted or top-dose-only effect, or another doubt; inactive = no such curve, though single readings can be large or run the other way.
# Molecular target: 4'-phosphopantetheinyl transferase ffp (Bacillus subtilis) (UniProt Q9F4F7)
# Experiment: qHTS Assay for Inhibitors of Bacillus subtilis Sfp phosphopantetheinyl transferase (PPTase);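 also: the enzyme is Sfp with the accession as filed and its product quenches rhodamine fluorescence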;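 as to largest response in the series, negative = inhibition: 0% = enzyme reaction without inhibitor and -100% = no enzyme wells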
# Conditions: Biochemical Sfp PPTase activity
# How it was run: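 Fluorescence-quenching assay: 15 nM Sfp-PPTase preincubated 15 min at room temperature with compound, then 5 uM rhodamine-CoA and 12.5 uM BHQ-2-labelled YbbR peptide added. Fluorescence (ex 525/em 598 nm) read at start and after 30 min; difference gives rate.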
# Potency is read from the fitted curve at half-maximal effect.
SMILES,"largest response in the series, negative = inhibition",Potency
CC(CC(=O)Nc1ccc(F)cc1F)S(=O)(=O)c1ccc2c(c1)NC(=O)CO2 (centres undefined),0.768%,–
N#CCC(=O)NC1CCC(CC2CCC(NC(=O)CC#N)CC2)CC1 (centres undefined),-5.45%,–
CCCC(=O)n1nc(-c2ccccc2)nc1N,-3.09%,–
O=C(O)C1CCN(c2ccc([N+](=O)[O-])cc2[N+](=O)[O-])CC1,13.6%,–
Cc1ccc(NS(=O)(=O)c2ccc3c(c2)oc(=O)n3C)c(C)c1,5.37%,–
CCOc1cccc(-c2nnc(SCC(=O)NC3CC3)n2C)c1,3.79%,–
COc1ccc(C(=O)Nc2ccc(NC(=O)C(C)C)nc2)cc1,27.7%,–
CC(=O)N1CCN(C(=O)C2(NC(=O)Nc3ccc(C)cc3)CCCCC2)CC1,14.1%,–
NS(=O)(=O)c1ccc(NC(=S)NC(=O)c2cccnc2)cc1,-95.1%,–
CCC(C)C(NC(=O)C1CCC(=O)N1C(=O)OCc1ccccc1)C(=O)NC(C(=O)N1CCCC1C(N)=O)C(C)CC (centres undefined),18.8%,–
Fc1ccc(/C=N/Nc2nc(-c3cccnc3)nc3ccccc23)cc1,–,31.6 µM (active)
O=C(N/N=C/c1cc2c(cc1Br)OCO2)C1COc2ccccc2O1 (centres undefined),0.904%,–
CCN1CCN(CCNC(=O)c2ccc3c(c2)NC(=O)/C(=C\c2ccc(OC)c(OC)c2)S3)CC1,-5.49%,–
CC/C=C\C/C=C\C/C=C\C/C=C\C/C=C\C/C=C\CCC(=O)NC(C)C(=O)O (centres undefined),-29.1%,–
COCCCNC(=S)NC(=O)c1ccccc1,8.58%,–
O=C(c1cc(COc2ccc(F)cc2F)on1)N1CCOCC1,2.39%,–
O=C(Cc1ccccc1)n1nc(-c2ccccc2)nc1NCc1ccco1,0.0328%,–
Cc1cccc(NC(=O)NC2(C)CCS(=O)(=O)C2)c1 (centres undefined),14.2%,–
Cn1c(CC(=O)Nc2ccccc2)nnc1SCC(=O)c1ccccc1,–,35.5 µM (active)
O=C1CCC([N+](=O)[O-])C(c2ccccc2Br)N1 (centres undefined),15.7%,–
CN1CCN(C(=O)c2ccccc2NC(=O)COc2ccccc2Cl)CC1,18.2%,–
COc1ccc(N2CCN(c3ccc([N+](=O)[O-])cc3Cl)CC2)cc1,2.35%,–
O=C(/C=C/c1ccco1)Nc1cccc(-c2nc3ccccc3[nH]2)c1,–,25.1 µM (active)
CN(c1ccccc1)c1ccc(/C=c2\s/c(=C(/C#N)C(=O)C(C)(C)C)n(Cc3ccco3)c2=O)cc1,-21.7%,–
O=C(Nc1ccc(NC(=O)c2cccs2)cc1)c1ccc2ccccc2c1,-1.36%,–

SMILES,"largest response in the series, negative = inhibition",Potency
O=C(O)COc1nsnc1N1CCOCC1,18.9%,–
Cc1ccc(C(=O)N/C(=C\c2ccc(F)cc2)C(=O)NCCN2CCOCC2)cc1,8.47%,–
Cc1ccc(/C([O-])=C(/C(=S)NCc2ccco2)[n+]2ccccc2)cc1[N+](=O)[O-],–,25.1 µM (active)
CN1CCc2c(sc3c2c(NCc2ccco2)nc2nnnn23)C1,–,11.2 µM (active)
COc1ccc(C(C(=O)NCC2CCCO2)N(C(=O)Cn2nnc3ccccc32)c2ccc(NC(C)=O)cc2)cc1OC (centres undefined),15.5%,–
CCN(CC)CCN(C(=O)c1ccc(S(=O)(=O)N2CCOCC2)cc1)c1nc2cc3c(cc2s1)OCCO3,7.56%,–
COc1cc(C(=O)N[C@@H](C)C(=O)NCc2ccco2)cc(OC)c1OC,8.28%,–
CCc1c(C)[nH]c(=S)c(C#N)c1C,–,12.6 µM (active)
Cc1ccc(CNC(=O)CCC(=O)N2CC(C)Sc3ccccc32)cc1 (centres undefined),23.4%,–
O=C(O)C1CC=CCC1C(=O)Nc1ccccc1C(=O)N1CCN(c2ccccc2)CC1 (centres undefined),22.9%,–
Cn1c(CC2Sc3ccccc3NC2=O)nnc1SCC(=O)c1ccc(Cl)cc1 (centres undefined),–,44.7 µM (active)
O=C(c1ccncc1)c1ccc([N+](=O)[O-])cc1,13.2%,–
O=C(NC(Cc1c[nH]c2ccccc12)C(=O)O)/C(=C/c1ccco1)NC(=O)c1ccccc1 (centres undefined),–,44.7 µM (active)
N#C/C(=C\c1ccc(O)c(O)c1)C(N)=O,–,79.4 µM (active) and 56.2 µM (active)
COc1ccc(N2CCN(Cc3nnc(-c4ccccc4)o3)CC2)cc1,2.63%,–
CSc1c(SCc2ccccc2)cnn(Cc2ccccc2)c1=O,–,44.7 µM (active)
CC(Nc1nc(C(F)(F)F)nc2ccccc12)c1cccs1 (centres undefined),2.55%,–
NS(=O)(=O)c1ccc(CCNC(=O)c2nc(CS(=O)(=O)c3ccc(Cl)cc3)no2)cc1,13.4%,–
Cc1ccc(C(=O)NNc2ncnc3ccccc23)cc1,–,70.8 µM (active)
Cc1ccc2cccc(OCCCOc3ccccc3CO)c2n1,13.6%,–
O=c1cc(-c2ccc(O)cc2)oc2c(-c3cc(-c4cc(=O)c5c(O)cc(O)cc5o4)ccc3O)c(O)ccc12,-11.5%,–
S=c1[nH]nc(-c2cccnc2)n1/N=C/C(Cl)=C\c1ccccc1,-12.9%,–
O=S(=O)(NC1CC1)c1ccc(F)c(F)c1,16.5%,–
CC1(C)Cc2ccccc2-c2[nH]c(=S)[nH]c(=O)c21,2.54%,–
